According to the supplement of paper PMC10849652:
Targets with a hit are over-represented here; the source holds about 7,900 in all. About 0.6% of all pairs of compound and target were hits. Unmarked numbers belong to inactive results.

Experiments:
Test in all cases: log2 fold change, soluble protein after heating vs DMSO (PISA); higher = thermal stabilisation; K562 cells, 10 uM, 30 min; active = over 0.2 and 3.5 SD of the protein, either way, in both replicates (recomputed)
IRAK-1-4 Inhibitor I = compound: C1COCCN1CCN2C3=CC=CC=C3N=C2NC(=O)C4=CC(=CC=C4)[N+](=O)[O-] [IRAK-1-4 Inhibitor I]
Summary of the method: (§1)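 Aliquots of K562 cells (2×10^6 cells/mL) treated with 10 μM compound for 30 min were heated for 3 min over 48°C-58°C. After pooling and extraction in PBS with 0.5% NP-40 at 4°C, soluble protein from a 21,000xg, 90 min spin was quantified by TMTpro 16plex LC-MS/MS with channel sums equalised. Thermal stability is expressed against control samples, from duplicates, as a log2 fold change.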

ibrutinib = compound: C=CC(=O)N1CCC[C@@H](n2nc(-c3ccc(Oc4ccccc4)cc3)c3c(N)ncnc32)C1 [ibrutinib]
Summary of the method: as §1

[1] = compound: CC(=O)c1cnc2ccc(-c3cc(Cl)c(O)c(Cl)c3)nc2c1N[C@H]1CC[C@H](CN(C)C)CC1
Summary of the method: as §1

ralimetinib = compound: CC(C)(C)Cn1c(N)nc2ccc(-c3[nH]c(C(C)(C)C)nc3-c3ccc(F)cc3)nc21 [ralimetinib]
Summary of the method: as §1

[2] = compound: CC(C)(O)CC(=O)NCCn1ccc2ncnc(Nc3ccc(Oc4cccc(C(F)(F)F)c4)c(Cl)c3)c21
Summary of the method: as §1

[3] = compound: CC(C)C1=C2N=C(C=C(N2N=C1)NCC3=CC=CC=C3)NCCCCCCN
Summary of the method: as §1

[4] = compound: CC(C)C[C@@H](C=O)NC(=O)[C@H](CC(C)C)NC(=O)[C@H](CC(C)C)NC(=O)OCc1ccccc1
Summary of the method: as §1

pinometostat = compound: CC(C)N(C[C@H]1O[C@@H](n2cnc3c(N)ncnc32)[C@H](O)[C@@H]1O)[C@H]1C[C@@H](CCc2nc3cc(C(C)(C)C)ccc3[nH]2)C1 [pinometostat]
Summary of the method: as §1

[5] = compound: CC1=C(C(CC(=O)N1)C2=CC=C(C=C2)C(F)(F)F)C(=O)NC3=C(C=C4C(=C3)C=NN4)F
Summary of the method: as §1

[6] = compound: CC1=C(C2=C(C=C1)C(=O)C3=CC=CC=C3N2CCCN)C
Summary of the method: as §1

Chain of UniProt Q14493 (Q14493 whole entry, looked up): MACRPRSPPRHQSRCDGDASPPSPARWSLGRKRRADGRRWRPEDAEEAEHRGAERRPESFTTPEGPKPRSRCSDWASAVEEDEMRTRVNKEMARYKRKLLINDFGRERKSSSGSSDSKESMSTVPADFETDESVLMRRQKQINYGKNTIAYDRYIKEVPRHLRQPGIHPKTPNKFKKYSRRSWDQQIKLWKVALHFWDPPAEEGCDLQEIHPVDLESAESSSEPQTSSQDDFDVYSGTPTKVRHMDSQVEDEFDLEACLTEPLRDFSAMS
Chain of UniProt A6NEQ0 (A6NEQ0 whole entry, looked up): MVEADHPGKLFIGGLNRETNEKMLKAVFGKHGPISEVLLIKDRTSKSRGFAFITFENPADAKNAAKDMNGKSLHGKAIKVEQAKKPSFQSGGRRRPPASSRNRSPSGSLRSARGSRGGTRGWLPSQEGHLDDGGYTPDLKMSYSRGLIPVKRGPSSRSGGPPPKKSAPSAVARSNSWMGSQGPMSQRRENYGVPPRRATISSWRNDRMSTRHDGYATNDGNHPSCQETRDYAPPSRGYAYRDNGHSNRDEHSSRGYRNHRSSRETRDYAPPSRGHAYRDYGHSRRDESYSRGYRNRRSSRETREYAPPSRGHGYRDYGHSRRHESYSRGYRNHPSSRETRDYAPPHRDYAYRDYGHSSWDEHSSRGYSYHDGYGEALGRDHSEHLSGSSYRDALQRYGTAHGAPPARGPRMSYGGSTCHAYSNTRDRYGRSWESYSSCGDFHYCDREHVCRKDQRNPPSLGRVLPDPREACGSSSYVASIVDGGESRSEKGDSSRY
Chain of UniProt Q6R327 (Q6R327 whole entry, looked up): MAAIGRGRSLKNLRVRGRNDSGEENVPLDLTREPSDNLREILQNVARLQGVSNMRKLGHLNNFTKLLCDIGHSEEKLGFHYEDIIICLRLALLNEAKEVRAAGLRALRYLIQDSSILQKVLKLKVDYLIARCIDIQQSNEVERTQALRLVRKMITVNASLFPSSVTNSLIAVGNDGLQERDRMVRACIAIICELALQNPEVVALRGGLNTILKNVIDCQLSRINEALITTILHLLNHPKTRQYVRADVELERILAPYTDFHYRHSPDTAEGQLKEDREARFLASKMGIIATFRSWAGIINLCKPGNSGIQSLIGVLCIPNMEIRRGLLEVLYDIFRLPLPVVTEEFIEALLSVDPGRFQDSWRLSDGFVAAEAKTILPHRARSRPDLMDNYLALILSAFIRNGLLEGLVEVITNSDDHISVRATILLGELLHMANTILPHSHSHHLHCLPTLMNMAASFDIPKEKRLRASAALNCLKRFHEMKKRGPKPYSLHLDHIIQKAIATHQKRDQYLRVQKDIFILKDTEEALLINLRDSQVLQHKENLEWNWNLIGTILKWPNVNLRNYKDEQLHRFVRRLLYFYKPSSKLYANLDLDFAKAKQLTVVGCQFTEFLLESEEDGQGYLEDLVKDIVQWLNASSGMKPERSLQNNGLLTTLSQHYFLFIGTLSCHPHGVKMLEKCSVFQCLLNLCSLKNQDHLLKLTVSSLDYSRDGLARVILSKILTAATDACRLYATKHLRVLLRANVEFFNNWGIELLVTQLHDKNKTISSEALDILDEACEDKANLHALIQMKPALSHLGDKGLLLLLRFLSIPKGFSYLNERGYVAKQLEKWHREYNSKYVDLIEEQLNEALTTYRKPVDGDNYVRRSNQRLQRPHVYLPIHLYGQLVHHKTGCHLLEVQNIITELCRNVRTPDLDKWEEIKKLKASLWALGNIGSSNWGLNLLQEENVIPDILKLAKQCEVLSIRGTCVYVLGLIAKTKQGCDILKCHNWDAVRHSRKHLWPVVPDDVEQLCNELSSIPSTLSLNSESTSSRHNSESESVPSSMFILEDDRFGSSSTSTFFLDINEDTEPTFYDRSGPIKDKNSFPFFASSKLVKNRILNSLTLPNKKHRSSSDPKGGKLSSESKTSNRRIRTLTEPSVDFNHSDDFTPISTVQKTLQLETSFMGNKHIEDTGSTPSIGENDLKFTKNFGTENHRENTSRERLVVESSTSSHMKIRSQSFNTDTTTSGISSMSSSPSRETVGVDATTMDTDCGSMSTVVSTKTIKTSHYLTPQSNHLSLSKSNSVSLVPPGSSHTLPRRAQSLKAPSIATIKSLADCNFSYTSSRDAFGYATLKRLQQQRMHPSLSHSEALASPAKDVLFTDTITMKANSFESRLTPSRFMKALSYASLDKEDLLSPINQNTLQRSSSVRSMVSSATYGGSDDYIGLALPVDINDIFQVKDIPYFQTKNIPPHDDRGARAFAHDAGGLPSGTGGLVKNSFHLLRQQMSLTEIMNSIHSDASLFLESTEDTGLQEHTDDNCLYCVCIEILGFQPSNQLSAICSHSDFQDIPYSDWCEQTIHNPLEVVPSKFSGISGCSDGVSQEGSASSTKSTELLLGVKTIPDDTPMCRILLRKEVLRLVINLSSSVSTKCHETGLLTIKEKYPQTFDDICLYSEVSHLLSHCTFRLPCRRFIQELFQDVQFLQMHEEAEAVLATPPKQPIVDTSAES
Chain of UniProt Q7L099 (Q7L099 whole entry, looked up): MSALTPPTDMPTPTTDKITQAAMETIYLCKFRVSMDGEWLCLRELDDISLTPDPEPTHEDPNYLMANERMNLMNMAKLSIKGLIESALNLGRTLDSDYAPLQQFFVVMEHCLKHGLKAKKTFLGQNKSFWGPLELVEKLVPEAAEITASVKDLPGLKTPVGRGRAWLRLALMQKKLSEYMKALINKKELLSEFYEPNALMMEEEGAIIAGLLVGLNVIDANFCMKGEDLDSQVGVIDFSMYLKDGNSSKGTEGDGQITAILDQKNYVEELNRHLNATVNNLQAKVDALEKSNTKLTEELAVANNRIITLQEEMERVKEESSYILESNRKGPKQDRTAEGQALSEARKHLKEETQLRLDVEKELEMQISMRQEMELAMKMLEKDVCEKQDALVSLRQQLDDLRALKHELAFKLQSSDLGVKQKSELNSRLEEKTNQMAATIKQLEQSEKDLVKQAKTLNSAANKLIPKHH
Chain of UniProt O14796 (O14796 whole entry, looked up): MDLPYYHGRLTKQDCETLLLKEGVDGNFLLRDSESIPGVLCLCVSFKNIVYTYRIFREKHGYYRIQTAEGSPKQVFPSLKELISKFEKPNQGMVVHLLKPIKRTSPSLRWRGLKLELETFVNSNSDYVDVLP
Chain of UniProt O95716 (O95716 whole entry, looked up): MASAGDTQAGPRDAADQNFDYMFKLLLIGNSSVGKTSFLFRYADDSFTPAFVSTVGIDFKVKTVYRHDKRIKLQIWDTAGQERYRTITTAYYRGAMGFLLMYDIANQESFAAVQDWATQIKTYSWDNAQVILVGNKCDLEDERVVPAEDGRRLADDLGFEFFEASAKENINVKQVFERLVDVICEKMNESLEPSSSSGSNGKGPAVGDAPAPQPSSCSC
Chain of UniProt Q96EU6 (Q96EU6 whole entry, looked up): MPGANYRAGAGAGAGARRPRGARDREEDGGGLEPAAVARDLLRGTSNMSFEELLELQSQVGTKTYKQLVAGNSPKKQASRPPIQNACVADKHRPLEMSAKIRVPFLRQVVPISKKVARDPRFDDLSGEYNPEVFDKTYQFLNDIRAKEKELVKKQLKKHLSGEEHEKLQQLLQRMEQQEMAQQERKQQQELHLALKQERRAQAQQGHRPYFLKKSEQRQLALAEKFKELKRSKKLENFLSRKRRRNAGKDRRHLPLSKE
Chain of UniProt P43003 (P43003 whole entry, looked up): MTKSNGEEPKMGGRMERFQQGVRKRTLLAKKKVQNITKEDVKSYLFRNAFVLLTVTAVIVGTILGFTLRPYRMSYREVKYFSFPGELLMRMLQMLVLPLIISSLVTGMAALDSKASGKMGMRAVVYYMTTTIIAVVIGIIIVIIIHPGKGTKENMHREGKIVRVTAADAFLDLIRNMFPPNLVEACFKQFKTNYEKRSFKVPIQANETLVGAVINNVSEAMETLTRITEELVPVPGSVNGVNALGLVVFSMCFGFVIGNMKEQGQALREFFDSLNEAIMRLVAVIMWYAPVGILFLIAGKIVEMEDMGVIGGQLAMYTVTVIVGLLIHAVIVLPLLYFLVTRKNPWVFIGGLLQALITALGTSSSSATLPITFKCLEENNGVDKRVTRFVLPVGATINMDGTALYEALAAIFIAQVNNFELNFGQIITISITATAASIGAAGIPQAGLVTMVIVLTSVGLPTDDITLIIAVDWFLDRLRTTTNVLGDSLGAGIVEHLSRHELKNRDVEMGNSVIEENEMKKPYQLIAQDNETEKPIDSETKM
Chain of UniProt Q99496 (Q99496 whole entry, looked up): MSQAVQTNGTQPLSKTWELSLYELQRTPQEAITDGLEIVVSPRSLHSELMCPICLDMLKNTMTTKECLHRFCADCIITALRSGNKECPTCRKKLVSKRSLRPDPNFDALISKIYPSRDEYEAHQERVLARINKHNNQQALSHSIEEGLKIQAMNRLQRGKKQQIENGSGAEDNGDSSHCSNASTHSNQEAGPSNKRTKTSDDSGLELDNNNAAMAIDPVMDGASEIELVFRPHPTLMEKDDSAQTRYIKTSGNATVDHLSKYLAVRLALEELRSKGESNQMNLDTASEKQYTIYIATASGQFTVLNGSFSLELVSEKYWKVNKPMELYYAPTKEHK
Chain of UniProt Q9NQG5 (Q9NQG5 whole entry, looked up): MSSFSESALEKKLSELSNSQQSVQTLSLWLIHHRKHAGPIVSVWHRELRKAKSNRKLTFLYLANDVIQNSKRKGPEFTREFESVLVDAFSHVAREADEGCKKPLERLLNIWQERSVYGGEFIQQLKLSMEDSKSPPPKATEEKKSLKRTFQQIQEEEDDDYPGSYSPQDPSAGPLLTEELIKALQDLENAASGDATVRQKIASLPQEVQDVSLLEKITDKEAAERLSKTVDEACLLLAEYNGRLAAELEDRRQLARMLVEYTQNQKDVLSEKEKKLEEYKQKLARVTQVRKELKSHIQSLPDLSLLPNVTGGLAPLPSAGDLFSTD
Chain of UniProt Q96GF1 (Q96GF1 whole entry, looked up): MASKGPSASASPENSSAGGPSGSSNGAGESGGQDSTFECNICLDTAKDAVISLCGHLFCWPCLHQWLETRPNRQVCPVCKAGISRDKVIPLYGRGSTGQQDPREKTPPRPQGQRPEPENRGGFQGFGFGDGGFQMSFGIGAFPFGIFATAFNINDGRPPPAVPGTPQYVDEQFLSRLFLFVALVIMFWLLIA

Row | Target | log2 fold change (IRAK-1-4 Inhibitor I) | log2 fold change (ibrutinib) | log2 fold change [1] | log2 fold change (ralimetinib) | log2 fold change [2] | log2 fold change [3] | log2 fold change [4] | log2 fold change (pinometostat) | log2 fold change [5] | log2 fold change [6]
1 | RAB9A (UniProt P51151) | 0.018 | 0.018 | -0.001 | -0.001 | -0.014 | -0.126 | -0.008 | -0.027 | -0.021 | 0.06
2 | RNF2 (UniProt Q99496) | -0.024 | 0.086 | 0.001 | – | -0.065 | 0.091 | – | 0.066 | 0.04 | -0.058
3 | RPS14 (UniProt P62263) | -0.178 | 0.03 | 0.079 | 0.135 | -0.014 | -0.016 | 0.003 | -0.013 | 0.035 | -0.586 (active)
4 | SART3, A0A499FI31 | -0.021 | -0.017 | 0.062 | 0.002 | -0.033 | -0.379 (active) | -0.051 | -0.025 | 0.021 | -0.377 (active)
5 | RAF1 isoform 2 (UniProt P04049) | -0.038 | -0.058 | -0.263 | -0.054 | -0.072 | -0.12 | 0.066 | 0.29 | – | 0.09
6 | SASH1 (UniProt O94885) | 0.145 | -0.069 | -0.097 | -0.138 | 0.002 | -0.25 | 0.152 | 0.081 | -0.077 | 0.07
7 | RAPGEF4 (UniProt Q8WZA2) | -0.184 | -0.025 | -0.022 | – | 0.065 | 0.089 | – | -0.096 | – | 0.109
8 | RPS3A (UniProt P61247) | -0.133 | 0.028 | 0.072 | 0.053 | 0.069 | -0.071 | 0.059 | 0.108 | 0.03 | -0.565 (active)
9 | SCO2 (UniProt O43819) | 0.02 | 0.014 | -0.06 | 0.142 | -0.154 | -0.071 | 0.024 | 0.054 | – | 0.07
10 | SEC23IP (UniProt Q9Y6Y8) | -0.007 | -0.023 | -0.048 | -0.004 | -0.119 | -0.252 (active) | 0.006 | 0.032 | 0.059 | -0.011
11 | SACM1L (UniProt Q9NTJ5) | 0.008 | -0.031 | -0.022 | 0.064 | -0.007 | -0.262 (active) | -0.01 | -0.042 | -0.035 | 0.029
12 | RPRD1B (UniProt Q9NQG5) | 0 | -0.021 | -0.017 | 0 | -0.06 | -0.018 | -0.028 | -0.038 | 0.022 | 0.104
13 | RIOK3 (UniProt O14730) | 0.087 | 0.002 | 0.024 | -0.009 | -0.083 | -0.009 | 0.021 | -0.011 | 0.019 | -0.231 (active)
14 | RPAIN isoform 8 (UniProt Q86UA6) | -0.022 | 0.034 | -0.124 | -0.048 | 0.048 | – | -0.221 | 0.011 | – | -0.168
15 | SLBP (UniProt Q14493) | -0.123 | -0.162 | -0.38 (active) | -0.068 | -0.09 | -0.206 | 0.162 | -0.034 | 0.098 | -0.126
16 | RNF41 (UniProt Q9H4P4) | – | -0.104 | 0.082 | – | – | – | – | – | – | –
17 | RAP2C (UniProt Q9Y3L5) | – | 0.016 | -0.032 | 0.021 | -0.107 | 0.148 | 0.048 | – | -0.104 | 0.11
18 | RPS3 (UniProt E9PJN9) | – | – | – | 0.228 | – | – | 0.134 | – | – | -0.126
19 | SLC1A3 (UniProt P43003) | – | 0.168 | 0.056 | 0.058 | 0.007 | 0.238 | -0.064 | – | 0.018 | 0.029
20 | SCLT1 (UniProt Q96NL6) | -0.046 | -0.049 | – | – | – | – | – | 0.005 | -0.118 | 0.129
21 | SH2D1B (UniProt O14796) | 0.202 | – | -1.57 (active) | 0.042 | -0.052 | 0.095 | 0.005 | 0.027 | 0.106 | -0.004
22 | SDC3 (UniProt O75056) | – | – | 0.089 | – | -0.006 | – | – | – | 0.042 | -0.036
23 | RNF185 (UniProt Q96GF1) | – | 0.045 | 0.087 | -0.04 | – | -0.011 | -0.003 | – | 0.006 | 0.276
24 | S100A10 (UniProt P60903) | – | 0.605 | -0.345 | – | – | – | – | – | -0.06 | 0.522
25 | RUFY3 isoform 3 (UniProt Q7L099) | -0.008 | – | 0.023 | 0.196 | – | -0.098 | -0.054 | 0.035 | -0.123 | 0.044

Row | Target | log2 fold change (IRAK-1-4 Inhibitor I) | log2 fold change (ibrutinib) | log2 fold change [1] | log2 fold change (ralimetinib) | log2 fold change [2] | log2 fold change [3] | log2 fold change [4] | log2 fold change (pinometostat) | log2 fold change [5] | log2 fold change [6]
26 | SAFB2 (UniProt K7EQU4) | -0.129 | 0.131 | – | – | -0.042 | – | – | -0.051 | -0.31 | –
27 | RBM6 (UniProt P78332) | 0.146 | – | -0.208 | – | – | – | – | -0.09 | -0.19 | -0.16
28 | RNF26 (UniProt Q9BY78) | – | -0.033 | – | 0.095 | – | – | 0.281 | – | – | –
29 | RPS3A (UniProt D6R9B6) | – | – | -0.124 | – | – | – | – | – | – | -0.363
30 | SAMD4B (UniProt Q5PRF9) | 0.007 | -0.024 | – | 0.053 | 0.133 | 0.142 | 0.04 | 0.051 | 0.05 | 0.039
31 | RAB3D (UniProt O95716) | – | -0.096 | -0.02 | 0.133 | – | 0.121 | -0.605 (active) | – | -0.14 | -0.104
32 | SDCBP isoform 2 (UniProt O00560) | – | 0 | – | 0.06 | 0.008 | -0.444 | 0.13 | – | -0.29 | 0.033
33 | SCAMP2 (UniProt O15127) | – | 0.09 | 0.08 | -0.019 | 0.013 | 0.003 | 0.036 | – | -0.093 | -0.066
34 | RNF220 isoform 3 (UniProt Q5VTB9) | – | – | 0.086 | – | – | 0.056 | – | – | – | –
35 | RRP36 (UniProt Q96EU6) | – | 0.045 | 0.122 | 0.083 | 0 | 0.044 | 0.042 | – | 0.021 | -0.785 (active)
36 | RPS19 (UniProt M0R2L9) | – | – | -0.083 | – | – | – | – | – | 0.538 | -0.177
37 | RBMY1E (UniProt A6NEQ0) | 0.019 | -0.024 | – | 0.131 | – | 0.134 | 0.141 | -0.032 | 0.026 | -0.01
38 | RPS6KA5 (UniProt O75582) | 0.071 | – | – | -0.11 | -0.042 | -0.218 | 0.069 | -0.431 | – | –
39 | SH3PXD2B (UniProt A1X283) | – | -0.115 | -0.005 | – | 0.035 | 0.075 | – | – | -0.054 | 0.027
40 | ROMO1 (UniProt P60602) | – | 0.069 | -0.044 | -0.024 | 0.052 | -0.051 | -0.083 | – | 0.039 | -0.077
41 | SIK3 (UniProt H0Y4E8) | 0.043 | – | -0.425 (active) | 0.135 | – | 0.186 | -0.167 | -0.036 | 0.179 | -0.124
42 | RICTOR isoform 3 (UniProt Q6R327) | – | – | 0.866 (active) | – | -0.084 | -0.584 | – | – | 0.07 | -0.223
43 | SEMG2 (UniProt Q02383) | – | -0.031 | -0.148 | – | -0.011 | – | – | – | -0.031 | 0.049
44 | SEPTIN5 (UniProt G3XAH0) | – | 0.018 | 0.123 | -0.056 | -0.133 | 0.092 | -0.009 | – | -0.003 | 0.027
45 | SAP30 (UniProt O75446) | 0.018 | – | 0.085 | – | 0.151 | 0.111 | – | 0.111 | 0.041 | –
46 | RMDN2 isoform 2 (UniProt Q96LZ7) | 0.034 | – | – | 0.095 | – | – | 0.137 | 0.025 | -0.192 | –
47 | RALGPS2 (UniProt Q86X27) | -0.249 | 0.061 | -0.045 | – | 0.051 | 0.141 | – | 0.397 | – | 0.029
48 | SLC12A5 (UniProt Q9H2X9) | -0.024 | -0.006 | -0.101 | – | 0.14 | 0.052 | – | -0.113 | – | 0.047
49 | RBM26 isoform 3 (UniProt Q5T8P6) | – | – | -0.528 | – | – | – | – | – | – | –
